The text below walks through data of PubChem BioAssay AID624351 (Southern Research Specialized Biocontainment Screening …, 2012).

Several values for one entry are separate records, joined by “and”; a condition that tells them apart may be missing. Equal entries are not always repeated. The campaign covered roughly 2,400 compounds. About 1,400 (58%) were called active. The set was probably picked from earlier hits. This is one part of the list. A number with no mark means an inactive call.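 How the source made its calls: active means inhibition of 30% or more at any tested dose; inconclusive means primary hits over the limit that were never retested; inactive means the rest.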

The assay is described as follows: ADP Hunter readout inhibition without MgcRacGAP – biochemical, coupled enzyme counter-screen, artefact control for MgcRacGAP inhibitor project, dose response (AID 624351).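 Further: signal is the ADP detection kit reading of free GDP without any GAP enzyme.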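 On inhibition: 0% = median positive control wells and 100% = median negative control wells.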 The conditions noted are these: fluorescence, no MgcRacGAP; series mostly up to 80 µM; inhibition: at the top concentration.
With `Cc1ccc(N2C(=O)NC(=O)/C(=C/c3ccoc3)C2=O)cc1`, the “inhibition” value was 1.28%.

With `CCc1ccc(CNCCc2c[nH]c3ccccc23)cc1`, the “inhibition” value was 14.5%.

In the case of `Brc1cccc(CNCCc2ccc3c(c2)OCO3)c1`, the “inhibition” value is 15.8%.

With `O=C1NC(=O)N(c2ccc3c(c2)OCO3)C(=O)/C1=C\c1ccc(-c2ccccc2C(=O)O)o1`, the “inhibition” value is 2.82%.

In the case of `COc1cccc(CN2CCN(Cc3cccc(F)c3)CC2)c1`, the “inhibition” value was 25.4%.

Consider `COc1ccccc1OCC#CCN1CCCC1`, for which the “inhibition” value is 13.8%.

`COc1ccc(/C=C2\C(=O)NC(=S)N(C)C2=O)cc1C`: the “inhibition” value is 6.6%.

Take `Cc1ccc(CN2CCN(Cc3ccccc3F)CC2)cc1`: the “inhibition” value is 25.6%.

For the compound `CSc1ccc(CN2CCN(Cc3ccccc3Cl)CC2)cc1`, the “inhibition” value was 23.1%.

On to `N/C(=N\[N+](=O)[O-])N/N=C/c1ccc(O)cc1`, for which the IC50 was 20.8 µM (active).

As to `COc1ccc(/C=C2/C(=O)NC(=O)N(c3ccc(C)c(C)c3)C2=O)cc1CN1C(=O)c2ccccc2C1=O`, the “inhibition” value was 3.7%.

`c1ccc(CN2CCN(Cc3ccc4ccccc4c3)CC2)cc1`: the “inhibition” value is 21%.

For the compound `CCN(CCCl)c1cc(CN(C)C)cc(NC(=O)c2ccc(C(=O)Nc3cc(CN(C)C)cc(N(CC)CCCl)c3)cc2)c1`, the “inhibition” value is 2.58%.

Take `Cc1cc(-c2cc(C)c(N)c(C)c2)cc(C)c1N`: the IC50 is 11.2 µM (active).

With `COc1cc(/C=C/c2nc3ccccc3c(=O)n2-c2ccccc2O)ccc1O`, the IC50 is 38.1 µM (active).

Take `COc1ccccc1CNCCc1cccc(Cl)c1`: the “inhibition” value is 17.4%.

For `O=c1c2ccccc2nc(/C=C/c2ccc(O)cc2)n1-c1ccccc1O`, the concentration for half-maximal inhibition (IC50) is 60.4 µM (active).

For the compound `Cc1ccc(OCC(=O)N2CCN(CC3CC4C=CC3C4)CC2)cc1` (stereo not given), the “inhibition” value is 4.58%.

Take `CN(C)c1ccc2c(c1)N=C(c1ccco1)OP2(=S)N1CCOCC1` (stereo not given): the “inhibition” value was 3.53%.

`Nc1ccc2c3c(cccc13)-c1ccccc1-2`: the IC50 was 55.5 µM (active).

Take `Fc1ccc(CNCCc2ccccc2)cc1`: the “inhibition” value is 17.9%.

Take `O=C1NC(=O)C(=Cc2cc(Cl)ccc2OCc2ccc(C(=O)O)cc2)C(=O)N1`: the “inhibition” value was 3.85%.

On to `COc1cc2c(ccc3c4cc(OC)c(OC)cc4c[n+](C)c23)cc1O`, for which the “inhibition” value is 25.9%.

Turning to `COc1cc(N2CCOCC2)ccc1/C=C1\C(=O)NC(=O)N(Cc2cccs2)C1=O`, the “inhibition” value was 4.76%.

For `O=P(Oc1ccc(-c2ccccc2)cc1)(N1CC1)N1CC1`, the “inhibition” value is 12.6%.

For the compound `O=C(O)CCn1cc(C=C2C(=O)NC(=S)NC2=O)c(-c2ccccc2)n1`, the “inhibition” value was -0.34%.

For `c1ccc2c(c1)Nc1ccccc1S2`, the IC50 is 17.2 µM (active).

For `CN(C)c1ccc(/C=C2/C(=O)NC(=O)N(Cc3ccco3)C2=O)cc1`, the “inhibition” value was -2.93%.

For `O=C1NC(=O)C(=Cc2cccs2)C(=O)N1`, the “inhibition” value is 1.78%.

`O=C1NC(=S)N(C2CC2)C(=O)/C1=C/c1ccc2c(c1)CCN2CCCCl`: the “inhibition” value was -10.9%.

Consider `CCc1c(C)nc(N)nc1N1N=C1SC(C(C)=O)C(C)=O`, for which the “inhibition” value was 12.9%.

In the case of `O=C(Cc1ccccc1)N1CCN(Cc2ccc(F)cc2)CC1`, the “inhibition” value is 18.8%.

Regarding `CN(C)c1ccc(/C=C/C=C/c2sc3ccccc3[n+]2C)cc1`, the IC50 is 70.2 µM (active).

Turning to `O=C(O)Cn1cc(/C=C2\C(=O)NC(=O)N(c3ccc(Cl)cc3)C2=O)c2ccccc21`, the “inhibition” value is 0.89%.

With `COc1cc(-c2ccc(N)c(OC)c2)ccc1N`, the IC50 is 8.45 µM (active).

Turning to `CNC(=O)Oc1ccc(-c2cn3cc(C)ccc3n2)cc1`, the IC50 was 37.7 µM (active).

In the case of `CC1CN1P(=O)(Oc1ccc2ccccc2c1)N1CC1C` (stereo not given), the “inhibition” value is 26.3%.

As to `O=C(CNC1CCCC1)Nc1ccc(N2CCCCCC2)cc1`, the “inhibition” value was 23.6%.

`COc1cc(OC)c(OC)cc1/C=C1\C(=O)NC(=O)N(Cc2ccccc2)C1=O`: the “inhibition” value is 6.49%.

On to `COc1ccc(CN2CCN(Cc3ccccc3OC)CC2)cc1`, for which the “inhibition” value was 26.5%.

For `CC[N+](C)(CC)CCCCOc1ccc2c(c1)C(=O)c1cc(OCCCC[N+](C)(CC)CC)ccc1-2`, the “inhibition” value was -3.48%.

In the case of `CCN(CC)c1ccc(/C=C2/C(=O)NC(=O)N(Cc3ccco3)C2=O)cc1`, the “inhibition” value is -0.29%.

In the case of `COc1ccccc1-n1c(O)c(/C=C2\C=Nc3ccccc32)c(=O)[nH]c1=O`, the “inhibition” value is -3.18%.

For the compound `Cc1cc(/C=C2\C(=O)NC(=O)N(c3ccccc3F)C2=O)c(C)n1-c1cc(C(=O)O)cc(C(=O)O)c1`, the “inhibition” value is -1.62%.

With `N/C(=N\N=C/c1ccc(-c2ccc(O)c(C(=O)O)c2)o1)N[N+](=O)[O-]`, the “inhibition” value is 9.45%.

For `O=C(NC1CCCCC1)Oc1cc2oc(=O)sc2cc1Cl`, the “inhibition” value is 6.33%.

For the compound `CN(C)[C@@H]1C(=O)C(C(N)=O)=C(O)[C@@]2(O)C(=O)C3=C(O)c4c(O)cccc4[C@@](C)(O)[C@H]3[C@H](O)[C@@H]12`, the inhibition is -9.39% [at 5 µM].

Turning to `O=C(O)c1ccc(-n2c(O)c(/C=C3\C=Nc4ccccc43)c(=O)[nH]c2=O)cc1`, the “inhibition” value was 4.69%.

In the case of `CN1CCN(c2ccc(N)c(N3CCN(C)CC3)c2)CC1`, the IC50 was 56 µM (active).

On to `O=C(O)c1ccccc1-c1ccc(C=C2C(=O)N(c3ccccc3)C(=S)N(c3ccccc3)C2=O)o1`, for which the “inhibition” value is -13.5%.

On to `O=C1NC(=S)N(c2ccccc2)C(=O)/C1=C/c1ccco1`, for which the “inhibition” value was 0.33%.

For the compound `Nc1ccc(N=Nc2ccc(N)cc2)cc1`, the IC50 was 20.5 µM (active).

As for `CN(C)c1ccc(/C=C/c2cc[n+](C)c3ccccc23)cc1`, the IC50 was 47.2 µM (active) and 59.7 µM (active).

Turning to `CC1=NNC(=O)C1Br` (stereo not given), the “inhibition” value is 5.41%.

As to `CCN1CCN(CC(c2ccccc2)c2ccccc2)CC1`, the “inhibition” value is 21.3%.
